From PubChem BioAssay (NCI)
Compounds without any hit were thinned out: in the full panel of roughly 79,000, 15% have a hit. The source made the active and inactive calls. Rule as the data show it: active = growth inhibition above about 70%; inactive = the rest.

How the values were obtained:
[1] = NCI Yeast Anticancer Drug Screen. Data for the rad50 strain (AID 155);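 also: 0% = growth of vehicle-only cultures of the same strain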; details: S. cerevisiae rad50 strain growth inhibition; at 50.0 µM; active compounds read high
In short: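 Yeast carrying a defined DNA repair defect were exposed to test compounds, and growth was compared with vehicle-treated controls to give percent inhibition.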

[2] = NCI Yeast Anticancer Drug Screen. Data for the mec2-1 strain (AID 157); details: S. cerevisiae mec2-1 strain, at 50.0 µM, active compounds read high
In short: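 Strain: mec2-1 (DNA repair/cell cycle alteration). Compound exposure, then growth measured; inhibition expressed relative to vehicle.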

[3] = NCI Yeast Anticancer Drug Screen. Data for the sgs1 mgt1 strain (AID 161);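 also: 0% = growth of cultures given vehicle only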; details: S. cerevisiae sgs1 mgt1 strain, at 50.0 µM, active compounds read high
In short: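 Test agents were incubated with a DNA-repair-mutant yeast strain. Growth was then read and compared against vehicle-treated controls.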

[4] = NCI Yeast Anticancer Drug Screen. Data for the cln2 rad14 strain (AID 165);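 also: 0% = growth equal to vehicle treated cultures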; details: S. cerevisiae cln2 rad14 strain, at 50.0 µM, active compounds read high
In short: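 Compounds are applied to the cln2 rad14 yeast strain, and growth is then compared with that of vehicle-treated cultures to give inhibition.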

[5] = NCI Yeast Anticancer Drug Screen. Data for the bub3 strain (AID 167); details: S. cerevisiae bub3 mutant strain, at 50.0 µM, active compounds read high
In short: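 Compounds were applied to a genetically altered yeast strain carrying a cell-cycle control defect. Growth inhibition was scored against vehicle-treated controls.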

[6] = NCI Yeast Anticancer Drug Screen. Data for the mlh1 rad18 strain (AID 175); details: S. cerevisiae mlh1 rad18 strain growth inhibition; at 50.0 µM; active compounds read high
In short: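 Read-out is yeast growth inhibition, calculated against vehicle-only controls. The compound was applied to a strain engineered with DNA damage repair alterations.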

Measured: growth inhibition

CCC1CC[N-]CC1.CCC1CC[N-]CC1.CCC1CC[N-]CC1.CCC1CC[N-]CC1.N#C[S-].N#C[S-].[Co]
inactive: [1] 23.1% | [2] 16.9% | [3] 34% | [4] 15.3% | [5] 26.8% | [6] 24.8%

CNC(Cc1ccccc1)c1ccc(O)c(OC)c1 (stereo unspecified)
inactive: [1] -0.5% | [2] -15.6% | [3] -7.35% | [4] -35% | [5] 5.05% | [6] 0.75%

Cc1cccc(Cl)c1OP(=O)(Oc1c(C)cccc1Cl)Oc1c(C)cccc1Cl
inactive: [1] -10.4% | [2] -7.8% | [3] -19.3% | [4] -19.3% | [5] 2.25% | [6] -51.4%

CCC(CCl)NC(CC(C)C)CC(C)C (stereo unspecified)
inactive: [1] -1.95% | [2] 2.95% | [3] -6.75% | [4] -10.5% | [5] -4.7% | [6] -10.8%

C[C@]12CC[C@H](O[C@@H]3O[C@H](CO[C@@H]4O[C@H](CO)[C@@H](O)[C@H](O)[C@H]4O)[C@@H](O)[C@H](O)[C@H]3O)C[C@@H]1CC[C@@H]1[C@@H]2CC[C@]2(C)[C@@H](C3=CC(=O)OC3)CC[C@]12O
inactive: [1] -7.75% | [2] -13.6% | [3] -1.85% | [4] -0.85% | [5] -1.95% | [6] 8.85%

O=[As]c1ccc(C(=O)Cl)cc1 (stereo unspecified)
inactive: [1] -2.3% | [2] -16.4% | [3] -20.1% | [4] 2.15% | [5] -25.3% | [6] 0.45%

Cc1cc(NC(=O)Oc2ccc([N+](=O)[O-])cc2)ccc1S(=O)(=O)F
inactive: [1] 1.85% | [2] 39.4% | [3] 14.2% | [4] 4% | [5] 28.6% | [6] 35%

COc1ccc(N=NC(=O)NC(CC(C)C)C(=O)NC(C)C(=O)O)cc1 (stereo unspecified)
inactive: [1] -11.8% | [2] -26.4% | [3] -8.5% | [4] -19.6% | [5] -31.4% | [6] 5.15%

COC(C)C(O)(C(=O)OCC1=CCN2CCC(O)C12)C(C)(C)O (stereo unspecified)
inactive: [1] 1.25% | [2] -5.35% | [3] 21.4% | [4] 5.4% | [5] 10.1% | [6] -52.4%

CCOC(=O)NP(=O)(Nc1ccc(C)cc1)Nc1ccc(C)cc1
inactive: [1] 6.2% | [2] -12% | [3] -0.3% | [4] 6.75% | [5] -9.55% | [6] -1.45%

O.O.[Cl][Pt+2][Cl].[NH-]CC[NH-]
inactive: [1] 23.6% | [2] 10.7% | [3] -2.15% | [4] 41.5% | [5] 16% | [6] 9.85%

COc1ccccc1CN1CCN(Cc2ccccc2OC)C1c1ccc(N(CCCl)CCCl)cc1
inactive: [1] -9.8% | [2] -9.05% | [3] -14.7% | [4] -32.5% | [5] -1.9% | [6] -4.1%

OC12CCC[N+]1(Cc1ccccc1)CCC2 (stereo unspecified)
inactive: [1] 9.25% | [2] -9.75% | [3] -7.9% | [4] 2.85% | [5] -0.55% | [6] -18.1%

CN(C)C(=O)N(CCCl)N=O
inactive: [1] 5.1% | [2] -4.2% | [3] 1.45% | [4] 2.55% | [5] 13.1% | [6] 20.8%

O=C1NC(=O)C(F)(n2cc(F)c(=O)[nH]c2=O)C(O)N1 (stereo unspecified)
inactive: [1] -47.8% | [2] -31.3% | [3] -10.2% | [4] -40% | [5] -13.4% | [6] -54.9%

CCCCCCCCCCCCCCCC(=O)[O][Hg][c]1ccccc1
active: [1] 97.6% | [2] 96.7% | [3] 99% | [4] 98.1% | [5] 99.2% | [6] 98.8%

COc1cc2c(cc1OC)-c1c3c(cc4c1[C@@H](C2)N(C)CC4)OCO3
inactive: [1] -23.8% | [2] -12.8% | [3] -12.8% | [4] -1.9% | [5] -21.7% | [6] -17.6%

PCc1ccccc1.[Cl][Hg][Cl]
inactive: [1] -34.7% | [2] 12.7% | [3] 14.2% | [4] -59.4% | [5] -6% | [6] 12.6%

N#CCCSCCC#N
inactive: [1] 25.4% | [2] 6.55% | [3] 14.1% | [4] 3.7% | [5] 6.8% | [6] 4.6%

CC(C)(C)N1COC2CCCCC21 (stereo unspecified)
inactive: [1] 17.4% | [2] -3.2% | [3] 4.65% | [4] -4.25% | [5] 16.4% | [6] 14.6%

C(=NCCN1CCOCC1)=NC1CCCCC1
inactive: [1] -22.4% | [2] -3.25% | [3] -10.9% | [4] -21.1% | [5] -58.1% | [6] -16.1%

Cc1ccc(OP(=O)(Oc2ccc(C)cc2)Oc2ccc(C)cc2)cc1.Cc1ccc(OP(=O)(Oc2ccc(C)cc2)Oc2ccc(C)cc2)cc1.Cc1ccc(OP(=O)(Oc2ccc(C)cc2)Oc2ccc(C)cc2)cc1.Cc1ccc(OP(=O)(Oc2ccc(C)cc2)Oc2ccc(C)cc2)cc1.[Nd+3].[O-][Cl+3]([O-])([O-])O
inactive: [1] 34.4% | [2] 23.7% | [3] 37.8% | [4] 27% | [5] 52.8% | [6] 25.7%

O=c1cc(N2CCNCC2)nc2ccccn12
inactive: [1] 2.9% | [2] 4.4% | [3] 4.95% | [4] 1.4% | [5] 6.95% | [6] 6.35%

Oc1ccccc1I
inactive: [1] 11.9% | [2] 4.85% | [3] -57% | [4] -8.7% | [5] -42.9% | [6] -14.2%

O=[N+]([O-])c1c(Cl)cc(Cl)c([N+](=O)[O-])c1Cl
inactive: [1] 15.6% | [2] 5.25% | [3] 17.1% | [4] 3.9% | [5] 2.85% | [6] 32.1%

C=Cn1nnc(N)n1
inactive: [1] -4.9% | [2] -0.45% | [3] -16.7% | [4] 4.55% | [5] 17.1% | [6] 9.05%

CCC(=O)N/N=C(\N)N[N+](=O)[O-]
inactive: [1] -16.1% | [2] -6.55% | [3] -20.5% | [4] -83.6% | [5] -3.1% | [6] -9.65%

CC(C)c1cccc(C(C)C)c1NC(=O)/C(CC(=O)CC(c1ccccc1)c1c(O)c2ccccc2oc1=O)=N/O (stereo unspecified)
inactive: [1] -45.5% | [2] 4.85% | [3] 19.1% | [4] -32.1% | [5] -15.8% | [6] 18.3%

CO[C@H](C)[C@](O)(C(=O)OCC1=CCN2CC[C@@H](O)[C@H]12)C(C)C
inactive: [1] -11.4% | [2] -37.6% | [3] -8.8% | [4] 1.25% | [5] -23.8% | [6] -13.6%

COc1cc(O)c2c(O)c3c(=O)cc(C)oc3cc2c1
inactive: [1] -9.75% | [2] -6.2% | [3] 20.6% | [4] 12.6% | [5] -1.95% | [6] -5.35%

C=C1[C@@H](C)[C@H]2[C@H](Cc3ccccc3)NC(=O)[C@]23OC(=O)/C=C/[C@H](O)CCC[C@@H](C)C/C=C/[C@H]3[C@@H]1O
inactive: [1] 53.4% | [2] 25.8% | [3] 24.6% | [4] 39% | [5] 58.8% | [6] 58.5%

c1ccc(N2CCNCC2)cc1
inactive: [1] -11.3% | [2] 4.45% | [3] -27.2% | [4] -28.6% | [5] -0.8% | [6] -1.5%

C=C[C](=C)[Pb]([CH2]C)([CH2]C)[CH2]C
inactive: [1] -7.3% | [2] 4.75% | [3] -10.5% | [4] 13.7% | [5] -10.6% | [6] 5.5%

N=C(N)N.[O]=[Cr](=[O])([OH])[OH]
inactive: [1] 29.4% | [2] -39.9% | [3] 37.5% | [4] 10.6% | [5] 26.8% | [6] 30.6%

CCC1(C(C)=O)CN2CCc3cc(OC)c(OC)cc3C2N2CCc3ccc(OC)c(OC)c3C21 (stereo unspecified)
active: [1] 96.9% | [2] 97.8% | [3] 97.7% | [4] 96.7% | [5] 98.5% | [6] 98%

Cc1cc2[nH]c3c(C#N)c(OC(=O)N(C)C)c(-c4ccccc4)c(=O)n3c2cc1C
inactive: [1] -8.75% | [2] 9.5% | [3] -7.85% | [4] -7.15% | [5] 1.9% | [6] 1.6%

N#CCCc1ccccc1
inactive: [1] -2.25% | [2] -7.95% | [3] -1.95% | [4] -12.8% | [5] -1.1% | [6] 0.65%

C[N+]12CCC34C5=CC(=O)C(=O)C=C5[N+]5(C)C(=O)CC6OCC=C(C1)C(CC32)C6C45 (stereo unspecified)
inactive: [1] -2% | [2] -22.1% | [3] 4.65% | [4] 10.9% | [5] 11.7% | [6] 0.7%

CC(C)(Br)[N+](=O)[O-]
inactive: [1] 9% | [2] -3.55% | [3] 4.45% | [4] 10.2% | [5] 10.8% | [6] 1.8%

C1CC[N+]2=C(C1)OCCC2
inactive: [1] 12.1% | [2] -2.15% | [3] 6.75% | [4] -17.2% | [5] -1.9% | [6] 4.25%

CN(C)C1OCC(C)(C)CO1
inactive: [1] -13.9% | [2] -34.7% | [3] -5.55% | [4] 12.3% | [5] -18% | [6] -7.1%
